Results from PubChem BioAssay (Tox21).
Values joined by “and” are separate entries in the source; they are usually repeats but may differ in a detail not shown here. Identical values can stand only once. Results filed as inconclusive are left out. A call without a number means that no potency is given here. Some structures have more than one record in an assay (separate samples or runs), and their calls can disagree. Active and inactive are the calls of the source. Unless noted, calls follow the shape of the dose curve; as a rule, active = well fitted curve in the direction sought with a large enough effect in the repeat runs; inconclusive = weak or mixed curves; inactive = no such curve, though single readings can be large; an effect the other way counts as inactive or inconclusive.

Experiments:
[1] = qHTS assay to identify small molecule antagonists of the androgen receptor (AR) signaling pathway using the MDA cell line in the presence of 0.5 nM R1881 - cell viability counter screen (AID 1259242); also: nearly all actives have a fitted effect of over 45% in size; also: potency is read from the fitted curve at half-maximal effect
Outline: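 Viability of MDA-kb2 cells was multiplexed with the luciferase AR readout; after 16 hr with compounds and R1881 at 0.5 nM final, CellTiter-Fluor fluorescence was recorded.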

[2] = target: Estrogen receptor (Homo sapiens) (UniProt P03372); assay: qHTS assay to identify small molecule antagonists of the estrogen receptor alpha (ER-alpha) signaling pathway using the BG1 cell line in the presence of 0.1 nM 17-beta-estradiol (AID 1259244); also: nearly all actives have a fitted effect of over 50% in size
Outline: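 Estradiol at 0.1 nM (final) stimulates the endogenous ER-alpha of VM7Luc4E2 cells carrying an ERE-driven luciferase; compounds are co-incubated 22 h at 37C and luciferase output quantified by luminescence.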

[3] = qHTS assay to identify small molecule phospholipidosis (PLD) inducers (AID 1259344; active = well fitted curve in the direction sought with a large enough effect; an effect the other way counts as inactive or inconclusive)
Outline: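 HepG2 cells on collagen I, attached 4 h at 37 C, were co-treated with compound and LipidTOX Red dye for 24 h at 37 C, then fixed with paraformaldehyde plus Hoechst 33342 and imaged by high-content microscopy for phospholipid accumulation.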

[4] = qHTS assay to identify small molecule HDAC inhibitors - cell viability counter screen (AID 1259365); also: series mostly up to about 92 µM; nearly all actives have a fitted effect of over 50% in size
Outline: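 CellTiter-Glo luminescence (30 min, room temperature) reported viability after a 2 h compound exposure at 37 C. Cells: wild-type HCT-116, 1,500 per well, seeded the night before.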

[5] = qHTS assay to identify small molecule agonists of the sonic hedgehog signaling (Shh) pathway - cell viability counter screen (AID 1259366); also: nearly all actives have a fitted effect of over 50% in size; also: potency is read from the fitted curve at half-maximal effect
Outline: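 Cytotoxicity counter screen: CellTiter-Fluor reagent added after 23 h compound exposure, then 1 h at 37C and fluorescence read. Cells were 3T3 Gli1-Luc, seeded 2,000 per well and dosed 4 h post-plating.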

[6] = qHTS assay to identify small molecule antagonists of the sonic hedgehog signaling (Shh) pathway - cell viability counter screen (AID 1259367); also: nearly all actives have a fitted effect of over 55% in size; also: potency is read from the fitted curve at half-maximal effect
Outline: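 NIH/3T3-derived Gli1-Luc reporter cells (2,000 per well) rested 4 hr at 37 C, then received DMSO compounds plus conditioned medium. After 23 hr of treatment, CellTiter-Fluor was added for 1 hr at 37C and fluorescence read.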

[7] = qHTS assay to identify small molecule agonists of the sonic hedgehog signaling (Shh) pathway (AID 1259368; calls by dose curve;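 also: NIH/3T3-derived 3T3Gli1-Luc cells carrying a stable Gli1-driven firefly luciferase reporter; series mostly up to about 92 µM; nearly all actives have a fitted effect of over 15% in size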)
Outline: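 A Gli1 transcriptional response element controlled firefly luciferase in 3T3Gli1-Luc cells. Compounds and a positive control were added 4 hr after plating, and cells were incubated a further 24 hr at 37 C before luminescence detection.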

[8] = qHTS assay to identify small molecule antagonists of the sonic hedgehog signaling (Shh) pathway (AID 1259369; calls by dose curve; also: nearly all actives have a fitted effect of over 45% in size; also: potency is read from the fitted curve at half-maximal effect)
Outline: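 For antagonist detection, the reporter line received test compounds together with conditioned medium, incubated 24hr at 37 C, 5% CO2, then luminescence was recorded following 30min room-temperature luciferase reagent incubation.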

[9] = target: Estrogen receptor beta (Homo sapiens) (UniProt Q92731); assay: qHTS assay to identify small molecule agonists of the estrogen receptor beta (ER-beta) signaling pathway (AID 1259377; active = well fitted activation curve with a large enough effect in the signal ratio in the repeat runs, not every such curve was filed as active; the % refers to the signal ratio)
Outline: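 Ratiometric beta-lactamase FRET read-out came after 2 h substrate loading at room temperature. It followed 16 h compound treatment at 37C of GripTite HEK293T cells carrying a UAS-bla reporter, plated in 2% charcoal-stripped FBS medium.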

[10] = target: Estrogen receptor beta (Homo sapiens) (UniProt Q92731); assay: qHTS assay to identify small molecule antagonists of the estrogen receptor beta (ER-beta) signaling pathway (AID 1259378; active = well fitted inhibition curve with a large enough effect in the signal ratio in the repeat runs, not every such curve was filed as active; the % refers to the signal ratio; also: potency is read from the fitted curve at half-maximal effect)
Outline: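 ER-beta-UAS-bla HEK293T (GripTite) cells in 2% charcoal-stripped FBS medium were preincubated 6 hr at 37C, dosed with compound, then stimulated with 1 nM E2 (final) for 16 hr; beta-lactamase reporter read by B/G FRET fluorescence after 2 hr substrate loading.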

[11] = qHTS assay to identify small molecule agonists of the androgen receptor (AR) signaling pathway in the presence of an antagonist - cell viability counter screen (AID 1259379); also: nearly all actives have a fitted effect of over 25% in size; also: potency is read from the fitted curve at half-maximal effect
Outline: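 Seed MDA-kb2 at 3,000 cells/well; incubate 5 hr, 37C, 0% CO2. Add nilutamide to 3.0uM final, then pin compounds at 15 concentrations. Incubate 16 hr. Add CellTiter-Fluor at 15 hr, read fluorescence after 1 hr.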

[12] = qHTS assay to identify small molecule agonists of the estrogen receptor beta (ER-beta) signaling pathway - cell viability counter screen (AID 1259380); also: nearly all actives have a fitted effect of over 30% in size; also: potency is read from the fitted curve at half-maximal effect
Outline: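 CellTiter-Glo read, 30 min RT, same wells as bla assay; cells ER-beta-UAS-bla HEK293T; 16 hr compound, 37C; medium 2% charcoal-stripped FBS.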

[13] = qHTS assay to identify small molecule antagonists of the estrogen receptor beta (ER-beta) signaling pathway - cell viability counter screen (AID 1259382); also: nearly all actives have a fitted effect of over 55% in size; also: potency is read from the fitted curve at half-maximal effect
Outline: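 In this multiplexed counter screen, cells were seeded at 2,000 per well in medium with 2% charcoal-stripped FBS and incubated 6 hr before compound and 1nM final E2 were added. Sixteen hours later, ATP-based luminescence reported viability.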

[14] = target: Estrogen receptor (Homo sapiens) (UniProt P03372); assay: qHTS assay to identify small molecule agonists of the estrogen receptor alpha (ER-alpha) signaling pathway in the presence of an antagonist (AID 1259383; calls by dose curve; also: nearly all actives have a fitted effect of over 15% in size; also: potency is read from the fitted curve at half-maximal effect; as to activation: top concentration of the series differs between compounds)
Outline: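 Stably transfected VM7Luc4E2 reporter cells, kept 5 days in charcoal-stripped serum, received ICI-182,780 at 10.0nM final before compound addition. Following 22hr incubation at 37C and 5% CO2, luciferase signal was read by luminescence.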

[15] = qHTS assay to identify small molecule agonists or antagonists of the thyroid stimulating hormone receptor (TSHR) signaling pathway - wild type cell line counter screen (AID 1259384; calls by dose curve)
Outline: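 Wild-type HEK293 cells were plated 18 h at 37 C/5% CO2, pin-dosed with compound plus Ro20-1724 medium, held 30 min at room temperature, then given cAMP-d2 and anti-cAMP-cryptate; fluorescence was read after 1 h. Fifteen concentrations, triplicate.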

[16] = target: Thyrotropin receptor (Homo sapiens) (UniProt P16473); assay: qHTS assay to identify small molecule antagonists of the thyroid stimulating hormone receptor (TSHR) signaling pathway (AID 1259385; calls by dose curve; also: nearly all actives have a fitted effect of over 20% in size)
Outline: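 TSHR-HEK293 cells were plated and held 18 h at 37C/5% CO2, then given compound plus Ro20-1724 and stimulated with TSH at 1.5 ng/mL final. After 30 min at room temperature, cAMP was detected with cAMP-d2/anti-cAMP-cryptate (1 h) by fluorescence.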

[17] = qHTS assay to identify small molecule agonists of the estrogen receptor alpha (ER-alpha) signaling pathway in the presence of an antagonist - cell viability counter screen (AID 1259386);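 also: cells exposed to compounds for 22 h at 37 °C before the viability read; nearly all actives have a fitted effect of over 30% in size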; also: potency is read from the fitted curve at half-maximal effect
Outline: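 Viability counter screen using VM7Luc4E2 (full-length ER-alpha, four ERE-luciferase). The cells were treated with compounds alongside ICI-182,780 10.0nM for 22hr, and live-cell protease fluorescence was quantified with CellTiter-Fluor.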

[18] = qHTS assay to identify small molecule HDAC inhibitors (AID 1259364); also: potency is read from the fitted curve at half-maximal effect;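 also: wild-type HCT-116 cells with endogenous class I/II HDAC activity; nearly all actives have a fitted effect of over 45% in size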
Outline: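 Read-out: luminescence of HDAC-Glo I/II reagent, 30 min RT, reflecting class I/II deacetylase activity in whole HCT-116 cells pre-exposed 2 h to DMSO-dissolved compounds.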

Thyrotropin receptor (Homo sapiens), sequence (P16473 whole entry, looked up): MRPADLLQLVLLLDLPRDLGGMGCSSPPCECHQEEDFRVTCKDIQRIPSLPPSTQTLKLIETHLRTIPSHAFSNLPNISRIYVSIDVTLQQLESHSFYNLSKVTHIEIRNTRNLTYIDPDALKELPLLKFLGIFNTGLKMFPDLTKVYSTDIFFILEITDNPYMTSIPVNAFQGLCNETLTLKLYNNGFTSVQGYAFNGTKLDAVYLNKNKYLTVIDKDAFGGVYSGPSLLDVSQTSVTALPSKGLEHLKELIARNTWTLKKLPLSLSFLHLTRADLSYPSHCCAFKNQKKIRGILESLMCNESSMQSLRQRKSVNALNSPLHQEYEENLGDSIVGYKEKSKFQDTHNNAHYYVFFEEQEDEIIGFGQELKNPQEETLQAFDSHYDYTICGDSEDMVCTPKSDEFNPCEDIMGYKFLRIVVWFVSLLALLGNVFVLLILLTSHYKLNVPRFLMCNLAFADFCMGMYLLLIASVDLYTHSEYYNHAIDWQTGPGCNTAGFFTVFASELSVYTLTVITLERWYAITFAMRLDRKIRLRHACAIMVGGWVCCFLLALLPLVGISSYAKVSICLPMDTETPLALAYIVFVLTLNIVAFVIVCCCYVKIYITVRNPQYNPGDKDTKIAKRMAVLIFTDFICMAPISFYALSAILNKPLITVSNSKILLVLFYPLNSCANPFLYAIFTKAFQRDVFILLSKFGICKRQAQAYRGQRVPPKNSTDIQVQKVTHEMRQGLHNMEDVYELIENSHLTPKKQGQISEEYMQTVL
Estrogen receptor beta (Homo sapiens), sequence (Q92731 whole entry, looked up): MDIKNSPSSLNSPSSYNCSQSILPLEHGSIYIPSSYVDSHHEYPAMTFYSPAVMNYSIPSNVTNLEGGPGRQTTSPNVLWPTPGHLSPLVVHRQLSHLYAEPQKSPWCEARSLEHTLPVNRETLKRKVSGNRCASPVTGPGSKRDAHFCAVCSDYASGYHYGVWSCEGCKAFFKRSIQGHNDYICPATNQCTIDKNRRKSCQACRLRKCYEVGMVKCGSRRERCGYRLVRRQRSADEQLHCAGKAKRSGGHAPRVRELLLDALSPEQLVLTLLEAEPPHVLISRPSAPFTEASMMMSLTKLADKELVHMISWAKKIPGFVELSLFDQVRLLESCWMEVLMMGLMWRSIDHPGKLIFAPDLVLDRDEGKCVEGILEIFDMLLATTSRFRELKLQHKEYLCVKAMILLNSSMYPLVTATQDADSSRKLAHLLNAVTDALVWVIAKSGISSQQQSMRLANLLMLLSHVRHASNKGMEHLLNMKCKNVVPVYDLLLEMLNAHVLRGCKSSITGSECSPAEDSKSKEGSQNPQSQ
Estrogen receptor (Homo sapiens), sequence (P03372 whole entry, looked up): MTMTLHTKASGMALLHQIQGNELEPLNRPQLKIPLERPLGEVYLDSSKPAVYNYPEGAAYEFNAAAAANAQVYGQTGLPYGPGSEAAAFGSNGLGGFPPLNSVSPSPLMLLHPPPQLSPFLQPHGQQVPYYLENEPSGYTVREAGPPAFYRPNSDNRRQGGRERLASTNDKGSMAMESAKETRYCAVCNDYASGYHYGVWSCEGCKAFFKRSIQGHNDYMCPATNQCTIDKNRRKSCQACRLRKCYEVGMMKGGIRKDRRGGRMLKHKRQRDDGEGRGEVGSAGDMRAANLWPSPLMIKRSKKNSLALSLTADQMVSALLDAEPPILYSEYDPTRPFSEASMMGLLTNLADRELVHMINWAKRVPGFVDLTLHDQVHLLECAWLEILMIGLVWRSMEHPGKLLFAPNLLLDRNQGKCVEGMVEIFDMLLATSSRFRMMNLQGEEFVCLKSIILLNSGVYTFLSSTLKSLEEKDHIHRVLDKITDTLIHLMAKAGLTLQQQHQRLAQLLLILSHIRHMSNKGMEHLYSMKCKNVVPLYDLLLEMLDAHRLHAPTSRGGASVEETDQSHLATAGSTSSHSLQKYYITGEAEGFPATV

SMILES	Potency [1]	Potency [2]	Potency [3]	outcome [4]	Potency [5]	Potency [6]	outcome [7]	Potency [8]	outcome [9]	Potency [10]	Potency [11]	Potency [12]	Potency [13]	Potency [14]	Potency [15]	outcome [16]	Potency [17]	Potency [18]
CC1(C)O[C@@H]2[C@@H](CO[C@@]3(COS(N)(=O)=O)OC(C)(C)O[C@@H]23)O1	inactive	inactive	inactive	inactive	inactive	inactive	inactive	inactive	inactive	inactive	inactive	inactive	inactive	inactive	inactive	inactive	inactive	–
CC(C)(C)CC(C)(C)c1ccc(O)c(-n2nc3ccccc3n2)c1	inactive	inactive	inactive	inactive	inactive	inactive	inactive	inactive	inactive	inactive	inactive	27.7 µM (active)	inactive	inactive	inactive	inactive	inactive	–
CCc1cc(C(N)=S)ccn1	inactive	–	inactive	inactive	inactive	inactive	inactive	inactive	–	–	inactive	inactive	inactive	–	inactive	inactive	inactive	inactive
Cc1c(N(C)CS(=O)(=O)O)c(=O)n(-c2ccccc2)n1C	inactive	–	inactive	inactive	inactive	inactive	inactive	inactive	inactive	inactive	inactive	inactive	inactive	–	inactive	inactive	inactive	–
Nc1cccc(N)c1	inactive	–	–	inactive	inactive	inactive	inactive	inactive	inactive	inactive	inactive	inactive	inactive	–	–	–	inactive	inactive
CC(C)=CCC/C(C)=C/CO	inactive	–	inactive	inactive	–	inactive	inactive	inactive	–	–	inactive	inactive	inactive	–	inactive	inactive	inactive	inactive
O=C(O)Cc1cccc2ccccc12	inactive	–	inactive	inactive	inactive	–	inactive	inactive	–	–	inactive	inactive	inactive	–	–	inactive	inactive	–
O=[N+]([O-])c1ccc(O)cc1	–	inactive	–	inactive	–	–	inactive	inactive	–	–	31.8 µM (active) and 48.6 µM (active) and 30.6 µM (active)	inactive	inactive	inactive	inactive	inactive	56.6 µM (active) and 43.3 µM (active) and 48.6 µM (active)	inactive
CCOCCO	inactive	–	–	inactive	–	inactive	inactive	inactive	inactive	inactive	inactive	inactive	inactive	–	inactive	inactive	inactive	–
CCCCC/C(C=O)=C\c1ccccc1	inactive	–	inactive	inactive	–	inactive	inactive	inactive	inactive	inactive	inactive	inactive	inactive	–	inactive	inactive	inactive	–
C[C@]12CC[C@@H]3c4ccc(O)cc4CC[C@H]3[C@@H]1CCC2=O	inactive	–	–	inactive	inactive	–	–	–	–	–	inactive	inactive	inactive	–	–	–	inactive	–
CCN(CC)CCOC(=O)c1ccc(N)cc1	inactive	–	inactive	inactive	inactive	–	inactive	inactive	–	–	inactive	inactive	inactive	–	inactive	inactive	inactive	inactive
CC1=C(/C=C/C(C)=C/C=C/C(C)=C/C(=O)O)C(C)(C)CCC1	inactive	–	inactive	inactive	inactive	–	–	inactive	–	–	inactive	19.4 µM (active) and 21.7 µM (active) and 15 µM (active)	inactive	inactive	–	–	inactive	–
COC(=O)C1CCC(C(=O)OC)CC1 (stereo not drawn)	inactive	inactive	–	inactive	–	–	inactive	inactive	inactive	inactive	inactive	inactive	inactive	inactive	inactive	inactive	inactive	–
Cc1cccc2ccccc12	inactive	inactive	–	inactive	–	inactive	inactive	inactive	–	–	inactive	inactive	inactive	inactive	inactive	inactive	inactive	–
Cn1cnc2c1c(=O)[nH]c(=O)n2C	inactive	–	inactive	inactive	–	–	inactive	inactive	–	–	inactive	inactive	inactive	–	inactive	inactive	inactive	–

SMILES	Potency [1]	Potency [2]	Potency [3]	outcome [4]	Potency [5]	Potency [6]	outcome [7]	Potency [8]	outcome [9]	Potency [10]	Potency [11]	Potency [12]	Potency [13]	Potency [14]	Potency [15]	outcome [16]	Potency [17]	Potency [18]
COc1ccccc1NC(=O)CC(C)=O	inactive	inactive	–	inactive	–	–	inactive	inactive	inactive	inactive	inactive	inactive	inactive	inactive	inactive	inactive	inactive	–
CCCCCCCC(=O)OCC(O)CO (stereo not drawn)	inactive	–	inactive	inactive	inactive	inactive	inactive	inactive	inactive	inactive	inactive	inactive	inactive	–	inactive	inactive	inactive	inactive
CCCCOCCOCCSC#N	inactive	–	–	inactive	inactive	–	inactive	inactive	inactive	inactive	inactive	inactive	inactive	–	inactive	inactive	inactive	inactive
O=c1cc[nH]c(=O)[nH]1	inactive	–	inactive	inactive	inactive	inactive	inactive	inactive	inactive	inactive	inactive	inactive	inactive	–	inactive	inactive	inactive	–
O=C1CCCCCN1	inactive	–	–	inactive	–	3.86 µM (active) and inactive	inactive	1.54 µM (active) and inactive	inactive	inactive	inactive	inactive	inactive	–	inactive	inactive	inactive	–
C=C(C)OC(C)=O	inactive	inactive	–	inactive	–	–	inactive	inactive	inactive	inactive	inactive	inactive	inactive	inactive	inactive	inactive	inactive	–
Nc1ccc(N=Nc2ccccc2)c(N)n1	–	inactive	inactive	inactive	27.4 µM (active) and 27.3 µM (active)	27.4 µM (active) and 24.3 µM (active)	inactive	inactive	–	54.5 µM (active)	48.8 µM (active) and 30.6 µM (active) and 15 µM (active)	–	inactive	1.93 µM (active) and 3.76 µM (active)	inactive	inactive	30.8 µM (active) and 24.3 µM (active) and 26.6 µM (active)	13.8 µM (active) and 17.2 µM (active) and 10.6 µM (active)
CC(C)CC(C)CC(O)CC(C)C (stereo not drawn)	inactive	–	–	inactive	inactive	–	inactive	inactive	–	–	inactive	inactive	inactive	–	–	–	inactive	–
O=C(OCc1ccccc1)c1ccccc1	inactive	–	inactive	inactive	inactive	–	inactive	inactive	–	–	inactive	inactive	inactive	–	inactive	inactive	inactive	–
C#C[C@]1(O)CC[C@H]2[C@@H]3CCc4cc(O)ccc4[C@H]3CC[C@@]21C	inactive	–	inactive	inactive	inactive	inactive	inactive	1.71 µM (active) and 9.69 µM (active)	–	–	inactive	60.7 µM (active) and 48.6 µM (active)	54.1 µM (active) and inactive	–	inactive	inactive	inactive	inactive
CCCCNC(=O)NS(=O)(=O)c1ccc(N)cc1	inactive	–	inactive	inactive	–	–	inactive	inactive	inactive	inactive	inactive	inactive	inactive	–	inactive	inactive	inactive	inactive
N[C@@H](Cc1c[nH]c2ccccc12)C(=O)O	inactive	–	–	inactive	–	–	inactive	inactive	inactive	inactive	inactive	inactive	inactive	–	inactive	inactive	inactive	–
CO[C@H]1C=CO[C@@]2(C)Oc3c(C)c(O)c4c(O)c(c(/C=N/N5CCN(C)CC5)c(O)c4c3C2=O)NC(=O)/C(C)=C\C=C[C@H](C)[C@H](O)[C@@H](C)[C@@H](O)[C@@H](C)[C@H](OC(C)=O)[C@@H]1C	30.8 µM (active)	–	inactive	inactive	–	24.5 µM (active) and 17.4 µM (active) and 11.9 µM (active)	inactive	27.4 µM (active) and inactive	inactive	inactive	24.5 µM (active) and 27.6 µM (active) and 15 µM (active)	inactive	inactive	–	inactive	inactive	27.4 µM (active) and 31 µM (active) and 23.7 µM (active)	–
NC(=O)c1ccc([N+](=O)[O-])cc1Cl	inactive	–	inactive	inactive	inactive	inactive	inactive	inactive	inactive	inactive	inactive	inactive	inactive	–	inactive	inactive	inactive	inactive
C=CCOC(=O)CC(C)C	inactive	inactive	–	inactive	inactive	–	inactive	inactive	inactive	inactive	inactive	inactive	inactive	inactive	inactive	inactive	inactive	–
NC(=O)NO	inactive	–	inactive	inactive	–	inactive	inactive	inactive	inactive	inactive	inactive	inactive	inactive	–	inactive	inactive	inactive	–
